PubChem BioAssay (NCI)
Compounds without any hit were thinned out: in the full panel of roughly 79,000, 15% have a hit. Activity calls are given as the source filed them. Cut-off read from the data, not from the text of the source: active = growth inhibition above about 70%; inactive = the rest.

How the values were obtained:
[1] = NCI Yeast Anticancer Drug Screen. Data for the wt1 strain (AID 149);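 note: 0% = growth of vehicle-treated wt1 cultures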; conditions: S. cerevisiae wt1 strain (SPY 50644) growth inhibition, stronger effect = higher value
In short: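 Growth inhibition read against vehicle controls after compound exposure of the wt1 yeast strain.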

[2] = NCI Yeast Anticancer Drug Screen. Data for the rad50EPP+ strain (AID 151);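 note: 0% = growth of vehicle-treated control cultures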; conditions: S. cerevisiae rad50 mutant strain, stronger effect = higher value
In short: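 Growth inhibition read against vehicle controls in rad50EPP+ yeast, a strain altered in DNA damage repair, after compound exposure.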

[3] = NCI Yeast Anticancer Drug Screen. Data for the rad50 strain (AID 155);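 note: 0% = growth of vehicle-only cultures of the same strain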; conditions: S. cerevisiae rad50 strain growth inhibition, stronger effect = higher value
In short: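 Readout: growth inhibition relative to vehicle-treated cultures. Compound exposure was carried out in a genetically defined yeast strain deficient in DNA damage repair.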

[4] = NCI Yeast Anticancer Drug Screen. Data for the mec2-1 strain (AID 157); conditions: S. cerevisiae mec2-1 strain, stronger effect = higher value
In short: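 Yeast mec2-1 mutant treated with compound. Readout: growth inhibition vs vehicle controls.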

[5] = NCI Yeast Anticancer Drug Screen. Data for the rad14 strain (AID 159);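 note: 0% = growth of vehicle-treated control cultures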; conditions: S. cerevisiae rad14 strain growth inhibition, stronger effect = higher value
In short: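 Growth inhibition vs vehicle controls; genetically altered yeast strain (DNA damage repair defect) treated with test compounds.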

[6] = NCI Yeast Anticancer Drug Screen. Data for the sgs1 mgt1 strain (AID 161);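 note: 0% = growth of cultures given vehicle only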; conditions: S. cerevisiae sgs1 mgt1 strain, stronger effect = higher value
In short: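 Inhibition of yeast growth, normalised to vehicle-treated controls, is reported for a strain bearing genetic alterations in DNA damage repair.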

[7] = NCI Yeast Anticancer Drug Screen. Data for the CLN2oe strain (AID 163);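 note: 0% = growth of vehicle-only control cultures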; conditions: S. cerevisiae CLN2oe strain, stronger effect = higher value
In short: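 Read-out: yeast growth inhibition, expressed relative to vehicle-only controls. The strain bears an engineered cell-cycle alteration.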

[8] = NCI Yeast Anticancer Drug Screen. Data for the bub3 strain (AID 167); conditions: S. cerevisiae bub3 mutant strain, stronger effect = higher value
In short: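 Readout: yeast growth inhibition, expressed relative to vehicle-only wells. The test organism is a mutant strain from a panel with lesions in DNA repair or checkpoint genes.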

[9] = NCI Yeast Anticancer Drug Screen. Data for the wt2 strain (AID 169);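 note: 0% = growth of vehicle-treated yeast cultures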; conditions: S. cerevisiae wt2 strain growth inhibition, stronger effect = higher value
In short: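 Read-out: growth inhibition versus vehicle-treated control cultures after compound exposure of the yeast strain.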

[10] = NCI Yeast Anticancer Drug Screen. Data for the mlh1 strain (AID 171);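 note: 0% = growth of vehicle-treated control cultures of the same strain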; conditions: S. cerevisiae mlh1 strain growth inhibition, stronger effect = higher value
In short: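 Read-out: growth inhibition versus vehicle controls. Strain: engineered yeast with a defined DNA repair or cell cycle defect, compound-treated.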

[11] = NCI Yeast Anticancer Drug Screen. Data for the mlh1 rad18 strain (AID 175); conditions: S. cerevisiae mlh1 rad18 strain growth inhibition, stronger effect = higher value
In short: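 Yeast w/ defined DNA-repair lesions; compound exposure; growth vs vehicle controls → % inhibition.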

[12] = NCI Yeast Anticancer Drug Screen. Data for the rad18 strain (AID 177); conditions: S. cerevisiae rad18 mutant growth inhibition, stronger effect = higher value
In short: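 Readout: growth inhibition vs vehicle controls. Cells: genetically altered yeast strain, DNA repair defect.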

[13] = NCI Yeast Anticancer Drug Screen. Data for the cln2 rad14 strain (AID 165);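 note: 0% = growth equal to vehicle treated cultures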; conditions: S. cerevisiae cln2 rad14 strain, stronger effect = higher value
In short: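 cln2 rad14 yeast strain; compound exposure; growth inhibition read vs vehicle controls.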

[14] = NCI Yeast Anticancer Drug Screen. Data for the sgs1 strain (AID 173);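 note: 0% = growth of vehicle-only control cultures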; conditions: S. cerevisiae sgs1 mutant, stronger effect = higher value
In short: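 Read-out: yeast growth inhibition relative to vehicle controls, following compound exposure of a strain with a defined DNA repair/cell cycle alteration.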

[15] = at 5.0 µM (retest, dose inferred, filed as 0.5)
[16] = at 50.0 µM (retest, dose inferred, filed as 5.0)

Measured: growth inhibition

Cc1cc(NC(=S)SCc2ccc(Cl)cc2)ccc1Cl
inactive: [1]; at 1.2 µM 11% | [1]; at 3.7 µM 24% | [1]; at 11.0 µM 63% | [2]; at 1.2 µM 3% | [2]; at 3.7 µM 29% | [3]; at 1.2 µM 12% | [3]; at 3.7 µM 10% | [3]; [15] 24% | [3]; at 11.0 µM 44% | [4]; at 1.2 µM -3% | [4]; at 3.7 µM 6% | [4]; [15] 0% | [4]; at 11.0 µM 29% | [5]; at 1.2 µM -4% | [5]; at 3.7 µM 22% | [5]; at 11.0 µM 46% | [6]; [15] 43% | [7]; at 1.2 µM -3% | [7]; at 3.7 µM 15% | [7]; at 11.0 µM 44% | [8]; at 1.2 µM -4% | [8]; at 3.7 µM -8% | [8]; [15] 48% | [8]; at 11.0 µM 49% | [9]; at 1.2 µM -5% | [9]; at 3.7 µM 20% | [9]; at 11.0 µM 56% | [10]; at 1.2 µM -17% | [10]; at 3.7 µM -8% | [10]; at 11.0 µM 27% | [11]; [15] 11% | [12]; at 1.2 µM 13% | [12]; at 3.7 µM 35% | [12]; at 11.0 µM 69%
active: [1]; at 33.0 µM 98% | [1]; at 100.0 µM 98% | [2]; at 11.0 µM 92% | [2]; at 33.0 µM 99% | [2]; at 100.0 µM 99% | [3]; at 33.0 µM 97% | [3]; [16] 96% | [3]; at 50.0 µM 90.5% | [3]; at 100.0 µM 95% | [4]; at 33.0 µM 98% | [4]; [16] 97% | [4]; at 50.0 µM 92.5% | [4]; at 100.0 µM 98% | [5]; at 33.0 µM 99% | [5]; at 100.0 µM 98% | [6]; [16] 98% | [6]; at 50.0 µM 91.8% | [7]; at 33.0 µM 98% | [7]; at 100.0 µM 98% | [8]; at 33.0 µM 99% | [8]; [16] 98% | [8]; at 50.0 µM 91.6% | [8]; at 100.0 µM 98% | [9]; at 33.0 µM 98% | [9]; at 100.0 µM 99% | [10]; at 33.0 µM 98% | [10]; at 100.0 µM 98% | [11]; [16] 96% | [11]; at 50.0 µM 90.6% | [12]; at 33.0 µM 98% | [12]; at 100.0 µM 96%

COc1ccc(C(=O)OCCc2ccccc2)cc1
inactive: [1]; at 1.2 µM -2% | [1]; at 3.7 µM -5% | [1]; at 11.0 µM -5% | [1]; at 33.0 µM -7% | [1]; at 100.0 µM -8% | [2]; at 1.2 µM 10% | [2]; at 3.7 µM 16% | [2]; at 11.0 µM 19% | [2]; at 33.0 µM 31% | [2]; at 100.0 µM 47% | [3]; at 1.2 µM 6% | [3]; at 3.7 µM 3% | [3]; [15] -3% | [3]; at 11.0 µM 1% | [3]; at 33.0 µM 13% | [3]; [16] 23% | [3]; at 50.0 µM -7.35% | [3]; at 100.0 µM 9% | [4]; at 1.2 µM -1% | [4]; at 3.7 µM -4% | [4]; [15] -28% | [4]; at 11.0 µM -4% | [4]; at 33.0 µM -5% | [4]; [16] -14% | [4]; at 50.0 µM 1.85% | [4]; at 100.0 µM -5% | [5]; at 1.2 µM 5% | [5]; at 3.7 µM 0% | [5]; at 11.0 µM -6% | [5]; at 33.0 µM 3% | [5]; at 100.0 µM 4% | [7]; at 1.2 µM -3% | [7]; at 3.7 µM -9% | [7]; at 11.0 µM -10% | [7]; at 33.0 µM -7% | [7]; at 100.0 µM -6% | [13]; [15] -1% | [13]; [16] -2% | [13]; at 50.0 µM -10.5% | [8]; at 1.2 µM 2% | [8]; at 3.7 µM 12% | [8]; [15] 20% | [8]; at 11.0 µM 16% | [8]; at 33.0 µM 34% | [8]; at 50.0 µM 56.5% | [8]; at 100.0 µM 34% | [10]; at 1.2 µM 0% | [10]; at 3.7 µM 0% | [10]; at 11.0 µM -5% | [10]; at 33.0 µM 1% | [10]; at 100.0 µM 9% | [14]; at 1.2 µM -15% | [14]; at 3.7 µM 7% | [14]; at 11.0 µM -18% | [14]; at 33.0 µM -2% | [14]; at 100.0 µM -4% | [12]; at 1.2 µM 3% | [12]; at 3.7 µM 3% | [12]; at 11.0 µM 0% | [12]; at 33.0 µM 9% | [12]; at 100.0 µM 8%
active: [8]; [16] 79%
